The values below come from PubChem BioAssay (NCATS).

Inconclusive results are not listed. Unmarked numbers belong to inactive results. The source made the active and inactive calls. Calls follow the shape of the dose curve; as a rule, active = well fitted cell-killing curve with a large enough effect; inconclusive = small, poorly fitted or top-dose-only effect, or effect the other way; inactive = no such curve, though single readings can be large or run the other way.

Test [1] is described as follows: Quantitative High-Throughput drug screen in 47 multiple myeloma cell lines against the NCATS MIPE library collection: MM1S_ATCC cell viability assay (AID 1918980). Also: nearly all actives have a fitted effect of over 45% in size. In a few lines:
(§1)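 Myeloma cells (500/well) treated with MIPE 4.0 compounds for 48 h at 37 °C, 5% CO2. Viability read as ATP via CellTiter-Glo luminescence after 5 min at RT; DMSO-only wells = 100%, media-only = 0% viability.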

Test [2] can be described thus: Quantitative High-Throughput drug screen in 47 multiple myeloma cell lines against the NCATS MIPE library collection: LP1_DSMZ cell viability assay (AID 1918982). Also: nearly all actives have a fitted effect of over 35% in size. In a few lines: as §1
A short description of test [3]: Quantitative High-Throughput drug screen in 47 multiple myeloma cell lines against the NCATS MIPE library collection: L363_DSMZ cell viability assay (AID 1918984). Also: nearly all actives have a fitted effect of over 40% in size. In a few lines: as §1
Test [4] is described as follows: Quantitative High-Throughput drug screen in 47 multiple myeloma cell lines against the NCATS MIPE library collection: KMS34_JCRB cell viability assay (AID 1918985). Also: nearly all actives have a fitted effect of over 40% in size. In a few lines: as §1
A short description of test [5]: Quantitative High-Throughput drug screen in 47 multiple myeloma cell lines against the NCATS MIPE library collection: OCIMY5_PLB cell viability assay (AID 1918988). Also: nearly all actives have a fitted effect of over 65% in size. In a few lines:
as §1

A short description of test [6]: Quantitative High-Throughput drug screen in 47 multiple myeloma cell lines against the NCATS MIPE library collection: KMS28PE_JCRB cell viability assay (AID 1918983). Also: nearly all actives have a fitted effect of over 35% in size. In a few lines:
as §1

Test [7] is described as follows: Quantitative High-Throughput drug screen in 47 multiple myeloma cell lines against the NCATS MIPE library collection: OPM1_PLB cell viability assay (AID 1918989). Also: nearly all actives have a fitted effect of over 40% in size. In a few lines:
as §1

Test [8] can be described thus: Quantitative High-Throughput drug screen in 47 multiple myeloma cell lines against the NCATS MIPE library collection: SKMM1_PLB cell viability assay (AID 1919863). Also: nearly all actives have a fitted effect of over 35% in size. To be noted: SKMM1 myeloma viability, CellTiter-Glo ATP, 48 h; viability: stronger effect = lower value. In a few lines:
as §1
On the technique in general: Cellular ATP, detected with luciferase, serves as a proxy for viable cell number.

Test [9] in a line: Quantitative High-Throughput drug screen in 47 multiple myeloma cell lines against the NCATS MIPE library collection: OCIMY7_PLB cell viability assay (AID 1918987). Also: nearly all actives have a fitted effect of over 65% in size. Particulars: OCI-MY7 myeloma viability, CellTiter-Glo ATP, 48 h; viability (% of DMSO): at 45.8 µM (top of the series). In a few lines: as §1
Potency is read from the fitted curve at half-maximal effect.

As to `NC1=N[C@H]2[C@H](CS[C@H]2CCCCC(=O)O)N1`, the Potency result in [1], in [2], in test [3], in test [4] and in test [5] was “inactive” throughout.

On to `CCCCCCCCCCCC(CC1OC(=O)C1CCCCCC)OC(=O)C(CC(C)C)NC=O` (centres undefined), for which the Potency entry in test [1], in [3], in [4] and in test [7] was “inactive” each time. Also, the Potency in [6] is 26.4 µM (active); in test [5], 18.7 µM (active); in [8], 16.6 µM (active).

`COc1cc(C(=O)NC2CCN(C)CC2)ccc1Nc1ncc2c(n1)N(C1CCCC1)CCC(=O)N2C(C)C`: the Potency in test [1] was 1.05 µM (active); in [3] it was 16.6 µM (active); in test [9] it was 14.8 µM (active); in test [5], 18.7 µM (active).

In the case of `Cn1c(Nc2ccc(C(F)(F)F)cc2)nc2cc(Oc3ccnc(-c4ncc(C(F)(F)F)[nH]4)c3)ccc21`, the Potency in test [1] is 9.35 µM (active); in test [6], 23.5 µM (active); in test [3], 16.6 µM (active); in [9], 3.72 µM (active); in test [5], 9.35 µM (active); in test [8], 20.9 µM (active).

As to `CC(=CC(=O)Nc1ccccc1C(=O)O)c1ccc2ccccc2c1`, the Potency in test [1] is 8.33 µM (active). Also, in test [6], the Potency result is “inactive”.

As to `N=c1ccn2c(n1)O[C@H]1[C@@H](O)[C@@H](CO)O[C@H]12`, the Potency in [1] is 2.64 µM (active); in test [9], 0.332 µM (active); in [8] it was 0.148 µM (active). In addition, the Potency result in test [2] and in [6] was “inactive” each time.

As to `Cc1[nH]c(C=C2C(=O)Nc3ccccc32)c(C)c1CCC(=O)O`, the Potency in test [1] was 0.0833 µM (active); in [3], 9.35 µM (active); in [5] it was 18.7 µM (active); in test [7], 23.5 µM (active).

For the compound `c1ccc2c(Oc3nc(Nc4ccc(N5CCOCC5)cc4)c4ncn(C5CCCCC5)c4n3)cccc2c1`, the Potency result in test [1], in [6] and in test [7] was “inactive” throughout. Also, the Potency in [9] was 14.8 µM (active); in [5] it was 18.7 µM (active).

Take `C[C@@H](Oc1ccc2[nH]nc(C=Cc3cnn(CCO)c3)c2c1)c1c(Cl)cncc1Cl`: the Potency in test [1] is 6.62 µM (active); in [2], 20.9 µM (active); in test [6], 4.18 µM (active); in test [4], 0.209 µM (active); in test [9] it was 0.148 µM (active); in [5] it was 6.62 µM (active). In addition, the Potency in test [8] is 26.4 µM (active).

Take `CCOC(=O)N1CCN([N+]([O-])=NOc2ccc([N+](=O)[O-])cc2[N+](=O)[O-])CC1`: the Potency in test [1] was 1.87 µM (active); in test [2], 2.64 µM (active); in test [6], 1.32 µM (active); in test [4] it was 0.935 µM (active); in test [9], 0.526 µM (active); in test [5] it was 1.32 µM (active). Moreover, the Potency in test [7] is 1.18 µM (active); in test [8] it was 6.62 µM (active).

The term viability denotes a read-out of living cells in per cent, often relative to untreated cells. Regarding `COc1ccc(C(C)=O)c(O)c1`, the Potency in [1] was 4.69 µM (active). The Potency entry in test [2], in [6], in test [4], in test [5] and in test [7] was “inactive” throughout. The viability in test [8] was 112%.

With `CCc1nc(-c2cccc(C)c2)c(-c2ccnc(NC(=O)c3ccccc3)c2)s1`, the Potency in [1] is 20.9 µM (active); in test [6] it was 20.9 µM (active); in test [7] it was 13.2 µM (active); in test [8], 7.43 µM (active). Besides, the Potency result in test [3] is “inactive”.

`CC(C)C[C@H](NC(=O)CNC(=O)c1cc(Cl)ccc1Cl)B1OC(=O)CC(CC(=O)O)(C(=O)O)O1` (some centres undefined): the Potency in test [1] was 0.0418 µM (active); in [2] it was 0.0743 µM (active); in [3], 0.0833 µM (active); in test [4] it was 0.0469 µM (active); in [9], 0.0296 µM (active); in test [5] it was 0.0264 µM (active). For the same compound, the Potency in [7] was 0.0372 µM (active); in test [8], 0.209 µM (active).

Regarding `CC(=O)SCC(Cc1ccccc1)C(=O)NCC(=O)OCc1ccccc1` (centres undefined), the Potency was 0.59 µM (active) in test [1]; 7.43 µM (active) in [6]; 5.9 µM (active) in test [3]; 2.35 µM (active) in [4]; 3.72 µM (active) in test [9]; 5.26 µM (active) in test [7]. Moreover, the Potency in test [8] was 10.5 µM (active).

With `Cc1cnc(NC(=O)Nc2cc(Br)c(C)cc2OC[C@@H]2CNCCO2)cn1`, the Potency was 0.662 µM (active) in test [1], 13.2 µM (active) in [6], 3.32 µM (active) in test [4] and 1.48 µM (active) in [5].

With `CC(C)(C)[C@H](NC(=O)c1ccc(N)c(Cl)c1)C(=O)N1CCC[C@@H]1C(=O)N[C@H](C#N)CC(=O)O`, the figures for the viability (% of control) in test [1] and in test [3] were 120% [at 3.51 µM] and 111% [at 3.51 µM], respectively. In test [6], the viability, % of DMSO control is 131% [at 3.51 µM]. Moreover, the viability, percent of control in test [4] was 103% [at 3.51 µM]. Further, in test [5], the viability, % of control is 135% [at 3.51 µM]. Further, the viability in [8] is 125%.

On to `CCOC(=O)C1=C(C)NC(=S)NC1c1cccc(O)c1` (centres undefined), for which the Potency in test [1] was 0.0418 µM (active); in test [6], 0.0833 µM (active); in test [4], 0.0833 µM (active); in test [9] it was 0.105 µM (active); in test [5], 0.0235 µM (active); in [8], 0.0526 µM (active).

For the compound `CC(C)OC(=O)[C@H](C)N[P@](=O)(OC[C@H]1O[C@@H](n2ccc(=O)[nH]c2=O)[C@](C)(F)[C@H]1O)Oc1ccccc1`, the Potency entry in test [1], in [2], in test [4] and in [7] was “inactive” throughout. The viability in [8] is 127%.

For `Cc1ccc(-n2[nH]c(C)c(N=Nc3cccc(-c4cccc(C(=O)O)c4)c3O)c2=O)cc1C`, the results for the Potency in test [1], in test [2] and in [5] were 18.7 µM (active), 16.6 µM (active) and 26.4 µM (active), respectively. For the same compound, the Potency entry in [3] is “inactive”.

Turning to `O=C(Nc1ccc(Oc2ccnc3[nH]ccc23)c(F)c1)c1cccn(-c2ccc(F)cc2)c1=O`, the Potency entry in test [1], in test [2] and in test [7] was “inactive” each time. Besides, in test [8], the Potency is 18.7 µM (active).

Consider `C=C1CCC2[C@](C)(CO)C(O)CC[C@]2(C)C1CC=C1C(=O)OCC1O` (some centres undefined), for which the Potency entry in test [1], in test [2] and in test [7] was “inactive” in each case. Moreover, the Potency in test [5] was 42.9 µM (active).

Consider `O=c1c(O)c(-c2ccc(O)c(O)c2)oc2cc(O)ccc12`, for which the Potency in test [1] was 23.5 µM (active); in test [2] it was 23.5 µM (active); in test [4], 18.7 µM (active); in test [9], 6.62 µM (active); in test [5] it was 20.9 µM (active); in test [7], 18.7 µM (active).
